Experiment [1] relates to Human papillomavirus type 1a protein E7 (residues 44-93). Nature of the experiment: HPV1a E7 fragment binders on microarrays, primary screen, biochemical, small-molecule microarray, residues 44-93, 635 nm fluorescence (AID 1108).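 Further: E7 fragment applied at 1 µg/mL in TBST for 1 h at 4 C; score combines spot fluorescence with its signal to noise ratio.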 To be noted: small-molecule microarray binding, fluorescence 635 nm; higher = more signal.
Experiment [2] in a line: modulators of HCV replicon luciferase signal, primary screen, HCV replication inhibitor project, Huh7 cells, luciferase reporter (AID 1109).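 Further: huh7 hepatoma cells harbouring a luciferase neomycin HCV replicon reporter; luciferase luminescence as measure of HCV replicon replication; test concentration not given here.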 To be noted: 48 h, higher = more signal.
Experiment [3] deals with Left-right determination factor 2 (Homo sapiens) (UniProt O00292). Briefly: LEFTY2 binders on small-molecule microarrays, primary screen, biochemical, small-molecule microarray, 635 nm fluorescence scan (AID 1110). To be noted: LEFTY2 binding, higher = more signal.
Experiment [4] concerns the target Calmodulin-1 (Homo sapiens) (UniProt P0DP23). Nature of the experiment: CALM1 binders on microarrays, EGTA buffer, profiling panel, biochemical, small-molecule microarray, Cy5-labelled CALM1 (AID 1111).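 Further: labelled calmodulin applied in Tris saline Tween buffer holding calcium plus EGTA and DTT.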 To be noted: Cy5-CALM1 binding fluorescence, higher = more signal.
Experiment [5] shares this target. Briefly: calcium-bound CALM1 binders on microarrays, profiling panel, artefact control for SMM control-protein annotation, biochemical, small-molecule microarray, Cy5-labelled CALM1, plus calcium (AID 1112).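 Further: score merges spot fluorescence with signal to noise from triplicate slides.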 To be noted: Cy5-CALM1 binding fluorescence, higher = more signal.
Experiment [6] is described as follows: small-molecule microarray binders of probe aWnt5a, primary screen, biochemical, biotinylated probe, 635/667 nm fluorescence (AID 1113).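 Further: score merges 667 nm fluorescence intensity with signal-to-noise per printed feature.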 To be noted: higher = more signal.
Experiment [7] can be described thus: small-molecule microarray binders of probe aShh, primary screen, biochemical, biotinylated probe, 635/667 nm fluorescence (AID 1114).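 Further: probe is biotin-labelled aShh protein from a stem cell growth factor screen; measures binding of labelled protein to compounds printed on the slide; score merges feature fluorescence at 667 nm with signal-to-noise.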 To be noted: higher = more signal.
Experiment [8] can be described thus: small-molecule microarray binders of probe aNog, primary screen, biochemical, biotinylated probe, 635/667 nm fluorescence (AID 1115).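 Further: probe is biotinylated aNog protein used at 0.15 µg/mL for 1 h at 4 C; z-score combines 667 nm fluorescence of each spot with its signal to noise.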 To be noted: higher = more signal.
The target of experiment [9] is Torsin-1A-interacting protein 1 (Homo sapiens) (UniProt Q5JTV8). Briefly: LAP1 binders from COS7 cell lysate, primary screen, small-molecule microarray, 635/667 nm fluorescence (AID 1116). To be noted: COS7-hLAP1 lysate binding, 635 nm fluorescence, higher = more signal.
Experiment [10] has as its target Alpha-bungarotoxin (Bungarus multicinctus) (UniProt P60615). Briefly: alpha-bungarotoxin binders on microarray, profiling panel, artefact control for SMM control protein annotation, biochemical, small-molecule microarray, Alexa647 label, 635/667 nm fluorescence (AID 1117). To be noted: alpha-BTX-A647 binding fluorescence, higher = more signal.

Left-right determination factor 2 (Homo sapiens), sequence (O00292 whole entry, looked up): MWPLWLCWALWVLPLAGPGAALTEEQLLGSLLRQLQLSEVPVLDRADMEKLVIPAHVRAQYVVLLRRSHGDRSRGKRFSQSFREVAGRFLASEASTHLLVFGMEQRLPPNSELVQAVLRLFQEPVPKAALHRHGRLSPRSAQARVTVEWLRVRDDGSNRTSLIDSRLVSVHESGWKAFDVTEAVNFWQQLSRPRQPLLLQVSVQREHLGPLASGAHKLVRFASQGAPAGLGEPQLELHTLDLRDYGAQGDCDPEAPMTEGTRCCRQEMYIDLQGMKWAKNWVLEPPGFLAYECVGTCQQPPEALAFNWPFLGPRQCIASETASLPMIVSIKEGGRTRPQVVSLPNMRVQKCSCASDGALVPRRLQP
Torsin-1A-interacting protein 1 (Homo sapiens), sequence (Q5JTV8 whole entry, looked up): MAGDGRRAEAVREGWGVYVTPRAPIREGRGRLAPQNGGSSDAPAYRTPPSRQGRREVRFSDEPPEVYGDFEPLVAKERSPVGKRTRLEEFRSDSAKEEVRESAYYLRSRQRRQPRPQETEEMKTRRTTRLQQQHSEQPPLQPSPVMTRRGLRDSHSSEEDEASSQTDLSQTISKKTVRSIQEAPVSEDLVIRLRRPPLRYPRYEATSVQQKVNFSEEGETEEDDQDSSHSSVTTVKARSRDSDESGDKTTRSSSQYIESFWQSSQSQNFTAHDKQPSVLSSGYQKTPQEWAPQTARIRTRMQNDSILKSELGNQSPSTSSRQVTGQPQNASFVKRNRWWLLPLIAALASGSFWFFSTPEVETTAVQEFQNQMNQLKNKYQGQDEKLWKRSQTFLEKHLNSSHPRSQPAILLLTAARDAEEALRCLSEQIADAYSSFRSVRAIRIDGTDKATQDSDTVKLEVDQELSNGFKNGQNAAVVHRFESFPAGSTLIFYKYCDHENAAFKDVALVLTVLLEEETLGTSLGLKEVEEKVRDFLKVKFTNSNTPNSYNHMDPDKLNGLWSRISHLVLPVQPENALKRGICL
Alpha-bungarotoxin (Bungarus multicinctus), sequence (P60615 whole entry, looked up): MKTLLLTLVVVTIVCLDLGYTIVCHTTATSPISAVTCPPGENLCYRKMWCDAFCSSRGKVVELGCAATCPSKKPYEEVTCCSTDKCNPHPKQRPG

In the case of `O=C1N(CCS(=O)(=O)c2ccccc2)c2ccccc2[C@H]2OC(c3ccc(OCCCO)cc3)=N[C@@]12Cc1ccccc1`, the composite z-score is 0.474 in experiment [1]; 0.949 in experiment [3]; 1.27 in experiment [4]; 0.517 in experiment [5]; 0.0101 in experiment [6]; 0.337 in experiment [7]. The composite z-score in experiment [8] is -0.0321; in [9], 2.03; in experiment [10] it was 1.66. The z-score in experiment [2] was -0.733.
With `CC(C)=C1C(=O)C(c2ccccc2)=C2CN3C(=O)N(CCc4ccccc4)C(=O)[C@]3(Cc3ccc(C(F)(F)F)cc3)[C@H]21`, the composite z-score was -0.396 in [1]; -0.906 in experiment [3]; 1.66 in experiment [4]; 0.953 in [5]; 0.0044 in [6]; 0.275 in experiment [7]. The composite z-score in [8] was -0.781; in [9], 0.759; in [10], 0.716. In experiment [2], the z-score was -0.508.
`CC1=C2[C@@H](CCc3ccccc3)OB(O)C[C@@H]2[C@@H]2C(=O)N(Cc3ccccc3)C(=O)[C@@H]2C1`: the composite z-score was -0.125 in experiment [1]; 0.809 in experiment [3]; -0.122 in experiment [4]; -0.605 in [5]; -0.0869 in experiment [6]; -0.0709 in experiment [7]. Moreover, the composite z-score was -0.314 in experiment [8], 0.59 in [9] and 0.659 in experiment [10]. For the same molecule, in experiment [2], the z-score was -0.873.
On to `O=C(NCCN1CCOCC1)[C@@H]1c2ccccc2C(=O)N(Cc2ccccc2Cl)[C@H]1c1ccc(CO)cc1`, for which the composite z-score in [1] was -0.388; in experiment [3], -0.341; in experiment [4] it was -0.635; in experiment [5] it was -0.725; in experiment [6], 0.0491; in experiment [7] it was -0.471. For the same molecule, the composite z-score in experiment [8] was 0.414; in experiment [9], -0.815; in [10] it was 0.27. Besides, the z-score in [2] is -0.786.
`COCCOC(=O)N1C(=O)[C@@]2(c3cc(C#CC4(O)CCCCCC4)ccc31)[C@H](C(=O)N1CCc3cc(OC)c(OC)cc3C1)[C@H]1C(=O)O[C@H](c3ccccc3)[C@H](c3ccccc3)N1[C@@H]2c1ccc(OCCO)cc1`: the composite z-score was 1.14 in [1]; 0.805 in [3]; 0.903 in experiment [4]; -0.392 in [5]; -0.0685 in experiment [6]; -0.0011 in experiment [7]. In addition, the composite z-score in [8] is -0.136; in experiment [9], 0.695; in experiment [10], 0.152. For the same molecule, the z-score in experiment [2] is -1.22.
Consider `CC(C)[Si]1(C(C)C)OCc2cc(C3CC3)nc(-c3ccc(Oc4ccccc4)cc3)c21`, for which the composite z-score in experiment [1] is -1.16; in experiment [3], -0.168; in experiment [4] it was -0.289; in [5], 0.631; in experiment [6], -0.18; in experiment [7] it was -0.117. For the same molecule, the values for the composite z-score in experiment [8], in [9] and in experiment [10] were -0.0208, -0.414 and -0.336, respectively. The z-score in experiment [2] was -2.24.
With `NCCCCCCNC(=O)[C@@H]1C[C@@H]2C(=O)N[C@@H](CCCCN)C(=O)N2[C@@H]1c1ccc(O)cc1`, the composite z-score was 1.31 in [1]; 0.642 in experiment [3]; -0.301 in experiment [4]; 0.0301 in experiment [5]; -0.172 in experiment [6]; 0.12 in experiment [7]. Besides, the composite z-score is -0.0087 in experiment [8], 1.66 in [9] and -1.03 in experiment [10]. Further, the z-score in [2] was -0.31.
With `O[C@@H](Cc1ccccc1)[C@@H](/C=C/C1CC1)N(CC#Cc1ccccc1)Cc1ccccc1Br`, the composite z-score in experiment [1] was -0.0988; in experiment [3], -0.804; in experiment [4] it was -0.582; in [5] it was 0.282; in experiment [6] it was -0.203; in experiment [7], -0.0769. The values for the composite z-score in [8], in [9] and in [10] were -0.224, -0.183 and -0.288, respectively. Moreover, in experiment [2], the z-score was -2.71.
In the case of `CC1CC/C=C\[C@H]2OC34C=CCN(C(C)(C)C)C(=O)[C@H]3N(CCCCCO)C(=O)[C@@H]4C2C(=O)O1` (stereo not given in full), the composite z-score in experiment [1] is -1.33; in experiment [3], -0.464; in [4] it was -0.835; in [5], -0.517; in [6] it was -0.199; in experiment [7], -0.283. Moreover, the composite z-score was -0.0105 in experiment [8], -0.348 in experiment [9] and -1.25 in experiment [10]. Also, in experiment [2], the z-score amounted to 0.095.
With `C=CCC(OC(C)=O)[C@@H]1[C@@H](N(Cc2cccc3ccccc23)C(=O)Cc2ccc(OC)cc2)c2cc(OCCCO)ccc2N1C(=O)c1ccc(-c2ccccc2)cc1` (stereo not given in full), the composite z-score is -0.446 in experiment [1]; -0.279 in experiment [3]; -0.228 in [4]; 0.726 in experiment [5]; -0.157 in [6]; -0.156 in experiment [7]. Besides, the composite z-score in experiment [8] came out at 0.546; in experiment [9], 0.435; in [10], 0.28. Besides, the z-score in [2] was determined as 0.321.
For the molecule `CC(C)N1C(=O)C[C@@](C(=O)NC2CC2)(c2ccc([N+](=O)[O-])cc2)[C@H]1c1ccc(CO)cc1`, the composite z-score in experiment [1] was 1.3; in experiment [3] it was -1.15; in [4], -0.673; in experiment [5] it was -0.606; in experiment [6], -0.0934; in experiment [7], -0.0709. Also, the composite z-score in experiment [8] is -0.566; in experiment [9], -0.315; in experiment [10] it was 0.181. The z-score in experiment [2] was -1.2.
As for `NC(=O)[C@@]1(Cc2ccccc2)COC(c2ccc(OCCCO)cc2)=N1`, the composite z-score is 0.404 in [1]; -0.263 in experiment [3]; 0.435 in experiment [4]; 1.2 in experiment [5]; -0.0179 in experiment [6]; 0.46 in experiment [7]. Besides, the results for the composite z-score in experiment [8], in experiment [9] and in experiment [10] were 0.959, 0.381 and -0.0002, respectively. For the same molecule, the z-score in experiment [2] is 1.84.
In the case of `COC(=O)[C@@]1(Cc2ccc(OC)cc2)[C@H]2c3cc(C(=O)N4CCCC4)n(CCO)c3C[C@H]2CN1C(=O)c1ccccc1`, the composite z-score was 1.1 in experiment [1]; -0.352 in experiment [3]; 0.841 in experiment [4]; 0.173 in experiment [5]; 0.433 in experiment [6]; 0.305 in experiment [7]. In addition, the composite z-score in [8] was found to be 1.85; in experiment [9], 1.47; in experiment [10], 0.365. The z-score in experiment [2] is -0.474.
`COc1cccc(C)c1NC(=O)O[C@H]1[C@H](OC(=O)Nc2ccccc2-c2ccccc2)[C@H](OC(=O)Nc2ccccc2-c2ccccc2)[C@@H](OC)O[C@@H]1CO`: the composite z-score is 1.41 in experiment [1]; 0.679 in experiment [3]; 1.72 in experiment [4]; 0.11 in [5]; 0.0304 in experiment [6]; -0.0192 in experiment [7]. The composite z-score was -0.518 in [8], 1.26 in experiment [9] and 0.688 in experiment [10]. In experiment [2], the z-score is -2.36.
In the case of `CCCCCCCCCC(O)C1C=CC2C(=O)N(c3ccccc3)C(=O)C2N1Nc1cc(OC)c(OC)c(OC)c1` (stereo not given), the composite z-score was 0.903 in [1]; -1.12 in [3]; 1.01 in [4]; 1.03 in [5]; -0.0685 in [6]; 0.239 in [7]. In addition, the composite z-score was 0.641 in experiment [8], 0.559 in experiment [9] and 0.774 in experiment [10]. Further, in experiment [2], the z-score is -2.58.
Take `CCOC(=O)C1=C[C@@H](C(C)(C)C)N(S(=O)(=O)c2ccc(C)cc2)[C@H]1c1cccc2ccccc12`: the composite z-score in experiment [1] is 1.28; in experiment [3] it was -0.49; in experiment [4], 1.07; in [5], 0.423; in experiment [6], -0.0478; in [7], -0.156. In addition, the composite z-score in experiment [8] was -0.145; in experiment [9], -0.281; in experiment [10] it was 0.657. For the same molecule, the z-score in [2] is -2.28.
`COc1ccc(C#Cc2ccc3c(c2)[C@]2(C(=O)N3)[C@H](C(=O)O)[C@H]3C(=O)O[C@H](c4ccccc4)[C@H](c4ccccc4)N3[C@@H]2c2ccc(O)cc2)cc1`: the composite z-score in experiment [1] was 0.78; in experiment [3], -0.67; in experiment [4], 0.695; in experiment [5], 1.2; in experiment [6], -0.124; in experiment [7], 0.214. The composite z-score in [8] was -0.0446; in [9] it was 0.286; in experiment [10], -0.204. The z-score in experiment [2] is -1.43.
Consider `O=C1O[C@H](c2ccccc2)[C@H](c2ccccc2)N2[C@H]1[C@@H](C(=O)O)[C@]1(C(=O)Nc3ccc(C#CCCO)cc31)[C@H]2c1ccccc1OCCO`, for which the composite z-score was 1.24 in [1]; -0.587 in experiment [3]; 0.4 in experiment [4]; 0.0772 in experiment [5]; -0.139 in experiment [6]; 0.0141 in experiment [7]. For the same molecule, the composite z-score in [8] is -0.539; in experiment [9] it was 0.182; in [10] it was 0.649. For the same molecule, the z-score in [2] was -0.488.

For the origin of these results see PubChem BioAssay.
